Source: PubChem BioAssay
Lassa entry inh: Lassa virus entry inhibition. Lassa virus pseudotype entry inhibition, cell reporter. Potency, µM (doses to about 37.9 µM), without a hit: at the highest dose activity change, negative = inhibition, actives largely listed as inhibitors. 300,000 tested, 1.2% active. AID 540256; calls by dose curve; tested in HEK293 cells; note: potency is the fitted concentration of half-maximal effect; % is set by controls: 0 for no effect and ±100 for the full control effect; nearly all actives have a fitted effect of over 50% in size
HCV inh: inhibitors of hepatitis C virus infection; 340,000 tested, 3.4% active; Huh7.5.1 HCVcc-Cre infection, luciferase reporter, 44 h; Potency, µM (doses to about 41.8 µM), without a hit: at the highest dose activity change, negative = inhibition, most hits filed as inhibitors; active = well fitted inhibition curve with a large enough effect; inconclusive = small, poorly fitted or top-dose-only effect, or another doubt; inactive = no such curve, though single readings can be large or run the other way; note: potency is the fitted concentration of half-maximal effect; % is set by controls: 0 for no effect and ±100 for the full control effect
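After 44 h co-culture of compound, cells and HCVcc-Cre (~0.5 moi), substrate is added for 15 min at room temperature and luciferase measured over 15 sec. Cells were seeded at 1,000/well and pre-cultured 4 h.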
FMDV antiviral: foot and mouth disease virus antiviral activity. FMDV antiviral cell-based qHTS. Potency, µM (top dose mostly 57.9 µM), for inactives: at the top dose activity change, negative = inhibition, hits mostly inhibitors. 410,000 tested, 1.2% active. AID 1159524; calls by dose curve; tested in HEK293T cells; note: read-out not given here; potency is the fitted concentration of half-maximal effect; % is set by controls: 0 for no effect and ±100 for the full control effect; nearly all actives have a fitted effect of over 45% in size
MARV entry inh: blocks Marburg virus binding to or entry into cells | Marburg virus pseudotyped entry inhibition, cell reporter | Potency, µM (titrated, usually from 37.8 µM), for inactives: at the top dose activity change, negative = inhibition, actives largely listed as inhibitors | 300,000 tested, 1.8% active; calls by dose curve; tested in HEK293 cells; note: potency is the fitted concentration of half-maximal effect; % is set by controls: 0 for no effect and ±100 for the full control effect
HCMV antiviral: blocks human cytomegalovirus replication | HFF cells, HCMV-luciferase reporter, 72 h; active compounds read low | activity change, negative = inhibition, % at 57.5 µM | 410,000 tested, 4.5% active; in the data active = activity change below about -60%; inconclusive = no clear call, values can overlap the other calls; inactive = above about -39%; note: % is set by controls: 0 for no effect and ±100 for the full control effect
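HFF cells seeded 16 h at 37C, treated with compounds, infected with luciferase-reporter HCMV at MOI 1 PFU/cell; luciferase read at 72 h post infection, normalized to buffer-only and Salinomycin controls.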
SARS PLpro yeast: inhibitors of SARS-CoV papain-like protease in yeast; S. cerevisiae expressing SARS-CoV PLpro, growth rescue; Potency, µM (top dose mostly 32.9 µM), without a hit: top-dose activity, positive = growth rescue, usual class: activators; 330,000 tested, 0.19% active; calls by dose curve; note: potency is the fitted concentration of half-maximal effect; 0% is about no effect; nearly all actives have a fitted effect of over 55% in size
Numbers without * were called inactive; [ ] = remark or other dose. Compounds with a hit are over-represented: about 8% of the library has one in this group of screens.

CCc1ccc(NCc2ccc(OC)c(Cn3ccnc3)c2)cc1 was read as HCV inh inconclusive, FMDV antiviral inconclusive, HCMV antiviral -64* and SARS PLpro yeast -6%.
`CN(CP(=O)(O)C(O)c1ccccc1)S(C)(=O)=O` (centres undefined) gave Lassa entry inh -1%, HCV inh 14%, FMDV antiviral -4%, MARV entry inh -2%, HCMV antiviral -88* and SARS PLpro yeast 21%.
Screening CCCN1C(=O)c2ccccc2NC1c1cc(OC)c(OC)c(OC)c1 (centres undefined) returned Lassa entry inh -21%, HCV inh 15%, FMDV antiviral -6%, MARV entry inh -13%, HCMV antiviral 23 and SARS PLpro yeast 6%.
Cc1ccc(NC(=O)c2cnc(SCC(=O)N3CCOCC3)n(C)c2=O)cc1 was read as Lassa entry inh 20%[46.1 µM], FMDV antiviral 40% and HCMV antiviral 59.
Screening O=C(C[C@@H]1C/C=C\C[C@H](Cc2ccc(F)cc2)C(=O)OCCNC1=O)N[C@H](CO)Cc1ccccc1 returned HCV inh 10%, FMDV antiviral -28%, HCMV antiviral -10 and SARS PLpro yeast -11%.
Screening CNC(=O)c1cc(Nc2nnc(-c3ccc(O)cc3)c3ccccc23)ccc1OC returned Lassa entry inh inconclusive, HCV inh inconclusive, FMDV antiviral -5%, MARV entry inh inconclusive, HCMV antiviral -31 and SARS PLpro yeast -1%.
CC(C)N=c1cc2n(-c3ccc(Cl)cc3)c3ccccc3nc-2cc1Nc1ccc(Cl)cc1 was read as HCV inh -12%, FMDV antiviral -14% and HCMV antiviral -64*.
`NNC(=O)c1cccc(Cn2cc(Br)c([N+](=O)[O-])n2)c1` gave HCV inh 3%, FMDV antiviral -12%, HCMV antiviral -12 and SARS PLpro yeast 2%.
COC(=O)C1=C(c2ccc(Cl)c(C(F)(F)F)c2)C[C@@H]2CC[C@H]1N2C(=O)NCCOc1ccccc1Cl was read as HCV inh 10µM*, FMDV antiviral inconclusive and SARS PLpro yeast -4%.
`CS(=O)(=O)CCNCc1ccc(-c2ccc3ncnc(Nc4ccc(OCc5cccc(F)c5)c(C(F)(F)F)c4)c3c2)o1` gave Lassa entry inh 20µM*.
Screening NC(=O)CCn1c(C(=O)c2ccc(Cl)cc2)c2ccccc2[n+]1[O-] returned HCV inh 11%, FMDV antiviral 2%, HCMV antiviral -88* and SARS PLpro yeast 6%.
c1ccc(-c2cc(-c3ccncc3)nc3ccc4ccccc4c23)cc1 was read as Lassa entry inh -11%, HCV inh 10µM*, FMDV antiviral inconclusive, MARV entry inh inconclusive, HCMV antiviral -29 and SARS PLpro yeast -26%.
Screening CCCCn1c(N)c(C(=O)OCCOC)c2nc3ccccc3nc21 returned Lassa entry inh -12%, HCV inh 7%, FMDV antiviral -1%, MARV entry inh 13%[46.1 µM], HCMV antiviral -3 and SARS PLpro yeast 1%.
Screening Nc1cc(S(=O)(=O)N2CCOCC2)ccc1Oc1cccc(Br)c1 returned Lassa entry inh inconclusive, HCV inh 5µM*, FMDV antiviral inconclusive, MARV entry inh inconclusive, HCMV antiviral -77* and SARS PLpro yeast -3%.
For Oc1cccc(Nc2nc(NCC3CCCO3)c3ccccc3n2)c1 (centres undefined) the results were Lassa entry inh -24%, HCV inh inconclusive, FMDV antiviral 0%, MARV entry inh inconclusive and SARS PLpro yeast -1%.
`CC(=O)OC(C)(C)/C=C/C(=O)C(C)(O)C1[C@H](O)C[C@@]2(C)C3CC=C4C(CC[C@@H](O)C4(C)C)[C@]3(CO)C(=O)C[C@]12C` (some centres undefined) gave Lassa entry inh inconclusive, HCV inh inconclusive, FMDV antiviral 18µM*, MARV entry inh 0.25µM*, HCMV antiviral -101* and SARS PLpro yeast 3%.
`Nc1c(C(=O)Nc2ccccc2)c2nc3ccccc3nc2n1CCCN1CCOCC1` gave Lassa entry inh -10%, HCV inh 22µM*, FMDV antiviral inconclusive, MARV entry inh inconclusive, HCMV antiviral 109 and SARS PLpro yeast 2%.
Screening CCOc1ccccc1N1CCN(C(=O)c2ccc(S(=O)(=O)Nc3ccccc3)cc2)CC1 returned HCV inh 10µM*, FMDV antiviral -28%, HCMV antiviral inconclusive and SARS PLpro yeast 5%.
COc1ccc(CCN(C)C(=O)c2cccc(S(=O)(=O)N3CCN(c4ccc(F)cc4)CC3)c2)cc1OC was read as HCV inh 2.8µM*, FMDV antiviral inconclusive and HCMV antiviral inconclusive.
Screening Cc1oc(-c2ccccc2)nc1Cn1cccc1C1=NC(c2ccccc2)CO1 (centres undefined) returned Lassa entry inh inconclusive, HCV inh inconclusive, FMDV antiviral inconclusive, MARV entry inh 20µM*, HCMV antiviral -27 and SARS PLpro yeast -16%.
CC(C)Oc1ccc(CNC(=O)Cn2ncn3nc(-c4cccs4)cc3c2=O)cc1 was read as Lassa entry inh 0%[46.1 µM], FMDV antiviral -9%, MARV entry inh 17%[46.1 µM] and HCMV antiviral -8.
For Cc1ccc(-c2cn(-c3ccc(Cl)cc3)c(S(=O)(=O)CC(=O)Nc3ccccc3)n2)cc1 the results were Lassa entry inh -21%[46.1 µM], FMDV antiviral 25%, MARV entry inh inconclusive and HCMV antiviral 66.
For CN(C)CCNc1ccc2nnn3c4ccc(O)cc4c(=O)c1c23 the results were Lassa entry inh -12%, HCV inh 10µM*, FMDV antiviral -12%, MARV entry inh inconclusive and HCMV antiviral -88*.
For CCOc1ccc(OC(=O)c2c(-c3ccccc3Cl)noc2C)cc1 the results were Lassa entry inh -12%[46.1 µM], FMDV antiviral 40µM* and HCMV antiviral -24.
`CCOC(=O)N1CCN(C(=O)c2cc(-c3ccc(OCC)cc3)nc3ccccc23)CC1` gave Lassa entry inh 4.6µM*, HCV inh inconclusive, FMDV antiviral -5%, MARV entry inh inconclusive, HCMV antiviral 120 and SARS PLpro yeast inconclusive.
Screening COc1ccc(CNc2ccc(Cl)cc2)cc1Cn1ccnc1 returned Lassa entry inh -15%, HCV inh inconclusive, FMDV antiviral inconclusive, MARV entry inh inconclusive, HCMV antiviral -20 and SARS PLpro yeast -4%.
`COc1ccc(-c2cc(C(=O)N3CCN(c4ncccn4)CC3)c3ccccc3n2)cc1` gave HCV inh inconclusive, FMDV antiviral 12%, HCMV antiviral 23 and SARS PLpro yeast 10%.
COc1cccc(N(C(=O)c2ccco2)c2nc(-c3sc(NC(=O)c4ccco4)nc3C)cs2)c1 was read as HCV inh 4µM*, FMDV antiviral -6%, MARV entry inh -2%, HCMV antiviral inconclusive and SARS PLpro yeast -10%.
Screening CCOc1ccc(C(=O)Nc2cnn(Cc3ccc(Cl)c(Cl)c3)c2)cc1 returned Lassa entry inh inconclusive, HCV inh 13µM*, FMDV antiviral inconclusive, MARV entry inh inconclusive, HCMV antiviral -70* and SARS PLpro yeast -3%.
